Test results from PubChem BioAssay (Tox21).
Results filed as inconclusive are left out. Calls of active or inactive are those of the source. The call rests on the fitted dose curve; in most records, active means well fitted activation curve with a large enough effect in the repeat runs; inconclusive means weak or mixed curves; inactive means flat fitted curve, though single readings scatter.

Assay: A CellTox Green Cytotoxicity Assay to monitor cytotoxicity in HepG2 cells - 8 hour (AID 1224890); further: nearly all actives have a fitted effect of over 45% in size
Settings: CellTox Green fluorescence; series mostly up to 76.8 µM
From the text: National Center for Advancing Translational Sciences [NCATS]
NIH Chemical Genomics Center [NCGC]
U.S. Environmental Protection Agency [EPA]
National Institutes of Environmental Health Sciences [NIEHS]
National Toxicology Program [NTP]
Cell-based models are critical for drug discovery. Determining the natural cytotoxic effects resulting from test compounds is an essential research activity. A CellTox Green Cytotoxicity Assay to monitor cytotoxicity in real time of continues cell culture during 40 hours of the compound treatment was used to screen Tox21 10K library compounds in HepG2 cells. CellTox Green Cytotoxicity Assay is a nonlytic, homogeneous, biofluorescent method to measure cytotoxicity in cell culture after experimental manipulation. The assay system uses a proprietary asymmetric cyanine dye that is excluded from viable cells but preferentially stains the dead cell's DNA. […] Viable cells produce no appreciable increases in fluorescence. Therefore, the fluorescence signal produced by the binding interaction with dead cell DNA is proportional to cytotoxicity.
The mixture of HepG2 cell suspension and reagents were dispensed at 600cells/6 ul/well in 1536-well tissue culture treated black solid bottom plates using a Multidrop dispenser. After the assay plates were incubated at a 37 C/5% CO2 incubator for 5 hours, 23 nL of compounds dissolved in DMSO, positive and negative controls was transferred to the assay plate by a pintool work station. The plates were incubated at 37 C for 40 hours. The fluorescence intensity were measured at 0h, 8h, 16h, 24h, 32h and 40h time points using ViewLux plate reader during compound treatment.
In the case of `CC(C)=CCl`, the outcome was “inactive”.
In the case of `CCCCCC(=O)O`, the outcome was “inactive”.
With `CCO[Si](CCC#N)(OCC)OCC` the outcome was “inactive”.
In the case of `C=CC(C)CCCC(C)(C)O` (stereo not given), the outcome was “inactive”.
For `C[Si]1(C)O[Si](C)(C)O[Si](C)(C)O[Si](C)(C)O1`, the outcome was “inactive”.
With `COc1ccccc1OCC(O)CO` (stereo not given) the outcome was “inactive”.
In the case of `C=C(C)CNCC`, the outcome was “inactive”.
With `CC(=O)OCc1ccco1` the outcome was “inactive”.
With `CCCCCCC=O` the outcome was “inactive”.
With `COc1ccc(C)cc1N` the outcome was “inactive”.
With `O=C(O)Cn1c(=O)n(Cc2ccc(Br)cc2F)c(=O)c2ccc(Cl)cc21` the outcome was “inactive”.
For `O=C1c2ccccc2CCc2ccccc21`, the outcome was “inactive”.
In the case of `C=Cc1ccc(C)cc1`, the outcome was “inactive”.
For `CC(=O)OCc1ccccc1`, the outcome was “inactive”.
With `CC1(C)OC[C@@H]2O[C@@]3(C(=O)O)OC(C)(C)O[C@H]3[C@@H]2O1` the outcome was “inactive”.
For `CCCCCCO`, the outcome was “inactive”.
In the case of `COC(=O)c1cccnc1`, the outcome was “inactive”.
For `COC(=O)CCCC(=O)OC`, the outcome was “inactive”.
For `C=CCCCCCCCCC(=O)O`, the outcome was “inactive”.
With `O=C(O)c1ccc(C(=O)O)c(C(=O)O)c1` the outcome was “inactive”.
With `C=C(C)C(=O)OCC(C)C` the outcome was “inactive”.
With `CN/C(=C\[N+](=O)[O-])NCCSCc1csc(CN(C)C)n1` the outcome was “inactive”.
With `CC(CCO)CC(C)(C)C` (stereo not given) the outcome was “inactive”.
For `C=CC[N+](C)(C)CC=C`, the outcome was “inactive”.
With `CCO[Si](CCCN)(OCC)OCC` the outcome was “inactive”.
With `c1ccc2c(c1)Cc1ccccc1-2` the outcome was “inactive”.
For `CNC(=S)N(C)C`, the outcome was “inactive”.
For `CCCCOC(=O)c1ccc(N)cc1`, the outcome was “inactive”.
For `CCCCCCCCCCCC(=O)OC`, the outcome was “inactive”.
With `C[C@]12CC[C@@H]3c4ccc(O)cc4CC[C@H]3[C@@H]1C[C@@H](O)[C@@H]2O` the outcome was “inactive”.
With `C=CCc1ccc(OC)c(OC)c1` the outcome was “inactive”.
For `CC(C)(Oc1ccc(CCNC(=O)c2ccc(Cl)cc2)cc1)C(=O)O`, the outcome was “inactive”.
With `CN(C)c1ccc(O)c2c1C[C@H]1C[C@H]3[C@H](N(C)C)C(=O)C(C(N)=O)=C(O)[C@@]3(O)C(=O)C1=C2O` the outcome was “inactive”.
For `COc1ccc(CCC(C)=O)cc1`, the outcome was “inactive”.
For `CC(CCl)OP(=O)(OC(C)CCl)OC(C)CCl` (stereo not given), the outcome was “inactive”.
With `C=C(C)[C@H]1CC=C(C)C(=O)C1` the outcome was “inactive”.
With `CC(C)OP(=O)(CP(=O)(OC(C)C)OC(C)C)OC(C)C` the outcome was “inactive”.
In the case of `CC1(C)CC(N)CC(C)(CN)C1` (stereo not given), the outcome was “inactive”.
For `CSc1ccc(Cl)cc1`, the outcome was “inactive”.
For `COc1ccc([N+](=O)[O-])cc1N`, the outcome was “inactive”.
